# Records with an inconclusive call do not appear. A call without a number means that no potency is given here. Calls of active or inactive are those of the source. Calls follow the shape of the dose curve; as a rule, active = well fitted curve in either direction with a large enough effect (not every such curve was filed as active); inconclusive = small, poorly fitted or top-dose-only effect, or another doubt; inactive = flat fitted curve, though single readings scatter.
# Biological target: Mitogen-activated protein kinase 10 (Mus musculus) (UniProt Q61831)
# Assay: JNK3 AlphaScreen Assay (AID 530);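 also: kinase came from lysate of stimulated human HepG2 cells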
# Conditions: JNK3 lysate, c-Jun phosphorylation; series mostly up to 25.6 µM
# Source text: NIH Chemical Genomics Center [NCGC]
# NIH Molecular Libraries Screening Centers Network [MLSCN]
# The c-jun N-terminal kinase (JNK) family are serine/threonine protein kinases that phosphorylate c-jun, a component of the transcription factor […] (AP-1). JNK kinases are members of the mitogen-activated protein kinase family including the extracellular regulated kinases and p38 kinases. Three JNK genes (JNK 1, 2, and 3) have been identified in humans so far. JNK1 and JNK2 have a broad distribution and JNK3 is primarily found in neuronal tissues and cardiac myocytes.
# JNK3 has been under consideration as a target for the treatment of neurodegenerative disorders. […] JNK pathway is also involved in pathological process in a mouse model of Parkinson's disease (Xia et al., 2001).
# Given these potential tissue distributions and links to neuroprotection, JNK3 inhibitors should provide useful investigational tools to study the role of this kinase in several diseases including, arthritis, stroke, myocardial infarction, ischemic injury and Parkinson's disease.
# A homogeneous AlphaScreen is developed to measure the activity of JNK3. AlphaScreen is a two bead-based proximity-dependent chemical energy transfer luminescent assay platform. The phosphorylation of a biotinylated c-jun substrate by JNK3 can be detected with an antibody raised against phosphorylated c-jun. This process brings streptavidin donor beads and Protein-A acceptor beads to within a proximity range of <200 nm, and subsequently lead a chemical luminescent reaction upon exciting donor beads with 680 nm laser excitation light. Inhibition of JNK3 activity by small molecules and subsequent decrease in the antibody binding to biotinylated c-jun could attenuate or abolish this chemical luminescent reaction.
# Yang DD, Kuan CY, Whitmarsh AJ, Rincon M, Zheng TS, Davis RJ, Rakic P and Flavell RA (1997) Absence of excitotoxicity-induced apoptosis in the hippocampus of mice lacking the Jnk3 gene. Nature 389:865-870. [PMID: 9349820]
# Herdegen T, Claret FX, Kallunki T, Martin-Villalba A, Winter C, Hunter T, and Karin M (1998) Lasting N-terminal phosphorylation of c-Jun and activation of c-Jun N-terminal kinases after neuronal injury. J.Neurosci. 18:5124-5135. [PMID: 9651196]
# Xia XG, Harding T, Weller M, Bieneman A, Uney JB and Schulz JB (2001) Gene transfer of the JNK interacting protein-1 protects dopaminergic neurons in the MPTP model of Parkinson's disease. Proc.Natl.Acad.Sci.U.S.A. 98:10433-10438.
# NCGC Assay Protocol Summary:
# GST-cJun (1-79) (Stratagene, La Jolla CA, #205145) was biotnylated by PerkinElmer (PerkinElmer-BioSignalInc. Montreal, Canada) and was detectable by the streptavidin Donor beads. Anti-(phospho)cJun (Ser73) antibody was from UpState (Charlottesvilles, VA, #06-659). JNK3-containing lysates were generated from HepG2 cells and pre-activated by interleukin1-beta and tumor necrosis factor alpha. All reagents were stored at -20 C before using. Phosphorylated biotinylated-GST-cJun was recognized by Anti-(phospho)cJun (Ser73) antibody and this process brings acceptor and donor beads together. Therefore JNK3 phosphorylation of cJun can be measured by Alpha reading by EnVision (PerkinElmer, Boston, MA).
# The composition of kinase buffer was (in mM) 20 tris- HCl (pH 7.6) 10 MgCl2, 1 DTT, and 0.1 Na3VO4 and 0.01% Tween-20. Beads were diluted in detection buffer containing (in mM) 20 tris-HCl (pH 7.7), 20 NaCl and 80 EDTA and 0.3% BSA. The assay was performed at room temperature. All compounds were screened as titrations from 0.6 nM to 46 uM final concentration. The assay was performed in 1536-well format (white solid bottom and untreated) as follows:
# Sequence,Parameter,Value,Description
# 1,Reagent,3 uL,Biotin-GST-cJun, Anti-(phospho)cJun and pre-activated JNK3-containing lysates
# 2,Compound,23 nL,Final concentration was 0.6nM to 46uM
# 3,Time,15 minutes,Room Temperature
# 4,Reagent,1 uL,ATP final concentration 10uM
# 6,Reagent,0.5 uL,2ng/well bead mixture
# […]
# Potency is read from the fitted curve at half-maximal effect.
row,SMILES,Potency
1,CN(C)c1ccc(C(=C2C=CC(=[N+](C)C)C=C2)c2ccc(N(C)C)cc2)cc1,2 µM (active)
2,O=c1oc2c(O)c(O)cc3c(=O)oc4c(O)c(O)cc1c4c23,1.26 µM (active)
3,NC(N)=NC(N)=NCCc1ccccc1,inactive
4,Cc1noc(NS(=O)(=O)c2ccc(N)cc2)c1C,inactive
5,CC[C@H](C)C(=O)O[C@H]1C[C@@H](C)C=C2C=C[C@H](C)[C@H](CC[C@@H]3C[C@@H](O)CC(=O)O3)[C@H]21,inactive
6,COc1ccc2cc3[n+](cc2c1OC)CCc1cc2c(cc1-3)OCO2,inactive
7,Clc1ccccc1CN1CCc2sccc2C1,inactive
8,COc1ncnc(NS(=O)(=O)c2ccc(N)cc2)c1OC,inactive
9,CNNCc1ccc(C(=O)NC(C)C)cc1,inactive
10,COc1cnc(NS(=O)(=O)c2ccc(N)cc2)nc1,inactive
11,N=C(N)c1ccc(OCCCCCOc2ccc(C(=N)N)cc2)cc1,inactive
12,CCn1cc(C(=O)O)c(=O)c2cc(F)c(N3CCNCC3)cc21,inactive
13,NC(=O)c1cccc(N)c1,inactive
14,COC(=O)Nc1nc2ccc(C(=O)c3ccccc3)cc2[nH]1,inactive
15,Cc1ncc([N+](=O)[O-])n1CCO,inactive
16,Nc1[nH]c(=O)ncc1F,inactive
17,NNC(=O)c1ccncc1,inactive
18,O=C(O)c1cccnc1,inactive
19,CCOC(=O)c1ccc(OC(=O)CCCCCN=C(N)N)cc1,inactive
20,CC1=CC(=O)c2ccccc2C1=O,inactive

row,SMILES,Potency
1,COc1cc2ncnc(Nc3cccc(Cl)c3)c2cc1OC,inactive
2,CCn1cc(C(=O)O)c(=O)c2cc(F)c(N3CCNCC3)nc21,inactive
3,O=C(N[C@H](CO)[C@H](O)c1ccc([N+](=O)[O-])cc1)C(Cl)Cl,inactive
4,Cc1nnc(NS(=O)(=O)c2ccc(N)cc2)s1,inactive
5,CCc1cc(C(N)=S)ccn1,inactive
6,Cc1ccc(S(=O)(=O)N[C@@H](Cc2ccccc2)C(=O)CCl)cc1,inactive
7,Cc1ccnc2c1NC(=O)c1cccnc1N2C1CC1,inactive
8,COC(=O)Nc1nc2ccc(Sc3ccccc3)cc2[nH]1,inactive
9,Cc1cc(NS(=O)(=O)c2ccc(N)cc2)no1,inactive
10,COc1cc(NS(=O)(=O)c2ccc(N)cc2)nc(OC)n1,inactive
11,Cc1cccc(Nc2ccncc2S(=O)(=O)NC(=O)NC(C)C)c1,inactive
12,COc1ccc2c(c1)c(CC(=O)OCC(=O)O)c(C)n2C(=O)c1ccc(Cl)cc1,inactive
13,CC(=O)[C@H]1CC[C@H]2[C@@H]3CCC4=CC(=O)CC[C@]4(C)[C@H]3CC[C@]12C,inactive
14,CC(C)(Sc1cc(C(C)(C)C)c(O)c(C(C)(C)C)c1)Sc1cc(C(C)(C)C)c(O)c(C(C)(C)C)c1,inactive
15,N[C@@H](Cc1ccc(O)c(O)c1)C(=O)O,inactive
16,O=C(O)c1cn(C2CC2)c2cc(N3CCNCC3)c(F)cc2c1=O,inactive
17,Nc1ccc(S(=O)(=O)Nc2ccccn2)cc1,inactive
18,CCCCOc1ccc(CC(=O)NO)cc1,inactive
19,CCCOc1ccc(C(=O)OCCN(CC)CC)cc1N,inactive
20,O=C(O)c1cc(=O)[nH]c(=O)[nH]1,inactive

# — PubChem BioAssay (NCATS)
